# From PubChem
# Mcl1-Noxa inh: Mcl-1/Noxa interaction inhibition; Q07820; TR-FRET Mcl-1/Noxa peptide binding, 2 h; inhibition, % at 21.7 µM; 220,000 tested, 1.5% active; AID 1022;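 active means compounds that cut the protein-peptide binding signal by more than 50% relative to plate controls in a single-dose test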;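 further: His-tagged Mcl-1 with rhodamine Noxa BH3 peptide and terbium anti-His antibody; 0% = Mcl-1 plus Noxa peptide wells and 100% = peptide-only wells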
# 14-3-3 Bad PPI: disrupts binding of bovine 14-3-3 zeta to phospho-Bad peptide | P63103 | TR-FRET 14-3-3zeta/Dy647-pBad peptide displacement, 1 h | inhibition, % at 21.7 µM | 220,000 tested, 0.71% active | AID 781;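 active means inhibition above about 70%, limit read from the data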;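 further: 0% = full 14-3-3 plus peptide FRET controls and 100% = background without 14-3-3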
# Target sequence (P63103 whole entry, looked up): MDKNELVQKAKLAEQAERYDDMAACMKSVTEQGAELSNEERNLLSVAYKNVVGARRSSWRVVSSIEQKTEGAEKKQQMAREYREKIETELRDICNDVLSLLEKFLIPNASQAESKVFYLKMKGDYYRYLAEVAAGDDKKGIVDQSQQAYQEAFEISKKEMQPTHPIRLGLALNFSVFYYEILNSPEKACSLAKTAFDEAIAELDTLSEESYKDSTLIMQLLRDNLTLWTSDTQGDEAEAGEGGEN
# Mcl1-Bid inh: disrupts binding of human Mcl-1 to Bid peptide; TR-FRET Mcl-1/Bid-Dy647 peptide binding, 1536-well; Q07820; inhibition, % at 21.7 µM; 220,000 tested, 0.97% active; AID 1021;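 active means compounds that cut the binding signal by more than half at the single screening dose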;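 further: His-tagged Mcl-1 with europium anti-His antibody binding Bid BH3 peptide; 0% = Mcl-1 plus peptide wells and 100% = peptide-only wells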
# eIF4E-4G inh: blocks eIF4E binding to eIF4G; 220,000 tested, 0.37% active; AID 782; inhibition, % at 21.7 µM; TR-FRET eIF4E-eIF4GI(517-606) binding, 2 h;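 active means inhibition above about 30%, limit read from the data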;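 further: 0% = full FRET control wells and 100% = background wells lacking eIF4GI fragment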
# MCL1 BIM primary: inhibitors of human MCL1 binding to BIM-BH3 peptide; GST-MCL1 / FITC-Bim-BH3 fluorescence polarization; inhibition, % at 10.9 µM; 320,000 tested, 0.68% active; AID 2057;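 active means inhibition above the mean inhibition of all tested compounds plus 3 SD, set per campaign, cut at about 40% in these data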;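 further: 0% = DMSO wells and 100% = unlabeled Bim-BH3 peptide control; higher means more loss of mP so more displacement of Bim peptide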
# Mcl-1 Bim block: human Bim-Mcl-1 interaction inhibition; Bead-based flow cytometry, Bim peptide-Mcl-1 binding; Q07820; inhibition, % at 10 µM; 190,000 tested, 0.1% active; in the data active means inhibition above about 40%;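 further: 0% = no compound tracer wells and 100% = peptide blocker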
# Active calls of the source: *; . = not tested or not shown; + = active, no number; [ ] = another dose, or the depositor's remark. Shown are actives, neighbours in structure and some others; about 2.6% of the full set was active somewhere.
SMILES,Mcl1-Noxa inh,14-3-3 Bad PPI,Mcl1-Bid inh,eIF4E-4G inh,MCL1 BIM primary,Mcl-1 Bim block
CC(C)c1nnc(NC(=O)c2ccc3c(c2)OCO3)s1,18,-3,-3,3,-1,0
CCOC(=O)c1c(-n2c(C)cc(C=O)c2C)sc2c1CCCC2,2,-22,-50,-8,-1,-1
O=C1c2sc3nc4ccccc4n3c2C(=O)N1c1ccccc1Cl,62*,3,-17,4,3,-12
CC1(c2nnc(-c3cccc(Cl)c3)o2)CC(c2ccc(F)cc2)=NO1 (configuration not stated),.,.,.,.,-5,.
COc1ccc(NS(=O)(=O)c2cc(NC(=O)[C@@H](NC(=O)c3ccccc3)C(C)C)ccc2C)cc1,-9,-14,-10,5,6,0
CC1CC2(NC(=O)NC2=O)C(C)CN1C (configuration not stated),-2,-2,-9,8,5,-5
CC1CC(C)CN(C(=O)Cn2cc(C=O)c3ccccc32)C1 (configuration not stated),-12,83*,-2,-2,-1,0
NNC(=O)COc1ccccc1F,9,5,3,-4,-8,47*
CCSc1nc2ccccc2n1C(=O)/C=C\c1ccc(OC)c(OC)c1,62*,4,-25,-3,1,-2
Cc1ccc(C)c(Nc2nc(-c3ccncc3)nc3ccccc23)c1,.,.,.,.,-1,.
CN(C)c1ccc(NC(=O)c2ccc(COc3cccc(Cl)c3)o2)cc1,85*,19,-12,3,4,0
CCOc1ccc(C(=O)Nc2ccc(N3CCCC3)cc2)cc1,63*,85*[fluorescence artefact?],9,4,0,1
CCOC(=O)C1=C(c2ccccc2)NC(=O)NC1c1ccc(N(C)C)cc1 (configuration not stated),61*,45,0,4,-2,-1
Cc1ccc(C(C)C)cc1NC(=O)Nc1ccc([N+](=O)[O-])cc1,18,11,85*,-4,-4,.
CC1CN(C(=O)N2c3ccccc3Sc3ccccc32)CC(C)O1 (configuration not stated),22,3,-3,-4,-2,-5
O=C(NC(=S)N1CCCCCC1)c1ccccc1Cl,7,-22,-24,3,4,0
O=C(Nc1ccc2oc(-c3cccnc3)nc2c1)c1ccc2c(c1)OCCO2,53*,81*,41,10,-67,11
O=C(CSc1cccc[n+]1[O-])Nc1c(Br)cc([N+](=O)[O-])cc1Br,-8,3,0,2,6,2
CCOC(=O)C1CCN(C(=O)CSc2nc3ncccc3[nH]2)CC1,.,.,.,.,0,.
Cc1ccc2nc(-c3ccc(NC(=O)CSCC(=O)O)cc3)sc2c1,9,9,19,-1,0,.
CC(C)(O)c1nnn(-c2ccccc2)c1C(F)(F)F,1,2,7,-1,-3,-1
CCn1ncc(-c2ccnc3cc(C(=O)O)nn23)c1C,38,70*,-26,25,2,0
O=S(=O)(c1cccs1)N1CCN(CC(O)COC2CCCc3ccccc32)CC1 (configuration not stated),29,79*,30,0,4,-1
O=C(Nc1ccccc1)n1cc(-c2ccccn2)c(N2CCOCC2)n1,1,-3,-18,-2,0,-1
Clc1ccc(-c2cc(COc3ccc4ccccc4c3)no2)cc1,5,-7,-5,0,4,0
Cc1ccccc1C(=O)Nc1cccc(C(=O)N/N=C/c2cc(Cl)cc([N+](=O)[O-])c2O)c1,18,-9,-54,36*,5,0
Cc1nnc(SCC(=O)NC(=O)NCc2ccco2)n1Cc1ccccc1,53*,-11,2,-9,8,-3
CCOc1ccc(NC(=O)CC2C(=O)N(c3ccccc3)C(=S)N2Cc2ccccn2)cc1 (configuration not stated),8,5,-12,0,-2,-1
COc1ccc(/C=C(\C#N)C(=O)OCC(=O)NCc2ccccc2)cc1,7,11,-22,7,4,-4
